Our source for the growth values is PubChem BioAssay (NCI).

Compounds without any hit were thinned out: in the full panel of roughly 83,000, 20% have a hit.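 Step 1: grow cells in 96-well plates. Step 2: add test compound at a single concentration. Step 3: incubate 48 h. Step 4: record percent growth.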 Values without a mark were called inactive. Activity calls are given as the source filed them.

For this experiment, the system named is HCT-116 colon. As to the kind of experiment: NCI-60 one-dose screen, 48 h (100 = growth as untreated, 0 = no growth, -100 = all killed). As to conditions: 10 µM. The method, then: Growth inhibition of the HCT-116 human tumor cell line is measured as a screen for anti-cancer activity. Cells are grown in 96 well plates and exposed to the test compound for 48 hours. Compounds are tested at a single concentration, which is 10^-5 M for most compounds. The reported endpoint is percent growth (GI% or GIPRCNT), where numbers from 0 - 100% represent growth inhibition, and numbers from -100% - 0 represent cell death. For example, a value of 40 represents 60% growth inhibition. A value of 0 means no net growth occurred over the course of the experiment. A value of -40 indicates 40% of cells at the beginning of the experiment died by the end of the experiment. A value of -100 means all cells are dead at the end of the experiment.
NCI-60 Human Tumor Cell Lines Screen was performed using the standard one-dose NCI protocol, which is described in more detail at https://dtp.cancer.gov/discovery_development/nci-60/default.htm.
Compounds with GIPRCNT values below 10 were considered active. Activity score was based on GIPRCNT using the following formula: […]
Score is 0 for GIPRCNT values of 100 or above, 50 for GIPRCNT values of 0, and 100 for GIPRCNT values of -100.
In the case of `CCN(CC)CCC(CNc1c(C)cnc2cc(Cl)ccc12)c1ccc(Cl)c(Cl)c1` (stereo not given), the growth is 21.7%.
The figure for `Cc1ccc(Nc2cc(C)nc(NCCCNc3ccnc4cc(Cl)ccc34)n2)cc1` is -100% (active); for `COc1ccc2c(c1)/C(=C\c1c[nH]c3ccc(OC)cc13)C(=O)N2` it is 30.1%; for `Cc1ccc(C(=O)N2C/C(=C/c3ccccc3)C(=O)/C(=C/c3ccccc3)C2)cc1` it is -55.5% (active).
Take `COC(=O)C(=C\c1ccc2c(c1)OCO2)/C(=C/c1ccc2c(c1)OCO2)C(=O)OC`: the growth was 92.9%.
The value for `O=C1/C(=C\c2ccc(Cl)cc2)CN(C(=O)c2ccccc2)C/C1=C\c1ccc(Cl)cc1` was -48.2% (active); that for `COc1cc(Cc2cc(-c3ccc(Cl)cc3)n[nH]c2=O)ccc1O` was 101%; that for `CN(C)CCN=c1nc2c(c(N)n1-c1ccccc1)c(=S)n(-c1ccccc1)c(=S)n2-c1ccccc1` was -22.1% (active).
The figure for `COc1ccc(-c2nn(-c3cccc(NC(=O)Nc4cccc(C(F)(F)F)c4)c3)cc2-c2ccncc2)cc1Cl` is 9.6% (active); for `Cc1cc(N(CCCNc2ccnc3cc(Cl)ccc23)Cc2ccc3c(c2)OCO3)nc(N2CCCCC2)n1` it is -43.9% (active); for `CCOC(=O)C1(CC(C)C)CCOC1=O` (stereo not given) it is 107%.
The value for `CN(Cc1ccccc1)Cc1ccc([N+](=O)[O-])cc1I` was 84%.
Take `Nc1ccn(C2CC(O)C(CO)O2)c(=O)n1` (stereo not given): the growth is 109%.
Regarding `N=c1c2c(-c3ccccc3)c(-c3ccccc3)n(Cc3ccccc3)c2ncn1CCCO`, the growth was 13.3%.
The value for `O=C1C(c2ccccc2)C2C=CC(C2)N1O` (stereo not given) was 104%; that for `O=C(CNC(=O)OCc1ccccc1)NCC(=O)Oc1ccc([N+](=O)[O-])cc1` was 93.7%.
The value for `Cc1ccc(C(=O)Nc2cccc(F)c2)cc1NC(=O)C1(c2ncnc3[nH]ccc23)CC1` was 44.5%; that for `CSc1cc(SC)ncn1` was 102%; that for `O=C(Nc1cccc(-n2cc(-c3ccncc3)c(-c3ccc(O)c(Cl)c3)n2)c1)c1ccc(N2CCOCC2)c(C(F)(F)F)c1` was 26.7%.
With `COc1ccc(C(=O)/C=C/c2cc(-c3cc(OC)c(OC)c(OC)c3)n[nH]2)cc1`, the growth is -76.3% (active).
The figure for `S=c1[nH]ccn1-c1c(Cl)cccc1Cl` is 93.9%; for `CS(=O)(=O)Nc1ccc(Nc2c3ccccc3nc3cc([N+](=O)[O-])ccc23)cc1` it is 4.91% (active); for `COc1ccc([N+](=O)[O-])c(C(=O)O)c1` it is 103%.
The value for `CCCCC(CCCCCC(CCCC)NCc1ccc2c(c1)OCO2)NCc1ccc2c(c1)OCO2` (stereo not given) was -100% (active); that for `CCCCCC(=O)c1ccc(OCCCN2CCN(C(=O)OCC)CC2)cc1` was 75.6%; that for `O=C1OCC2=C1C(c1cccc(Cl)c1)c1cc3c(cc1N2CCO)OCO3` (stereo not given) was 19%.
The value for `Nc1ncnc2[nH]c(=O)[nH]c12` was 91.3%; that for `CC(=O)c1nc2ccccc2n1CCNC(N)=O` was 37.2%; that for `COc1ccccc1CNCCN1C(=O)c2ccc3c4c(ccc(c24)C1=O)C(=O)N(CCNCc1ccccc1OC)C3=O` was -92.6% (active).
Turning to `COc1cccc(C2C3=C(COC3=O)N(CCO)c3cc(OC)ccc32)c1` (stereo not given), the growth is 10.6%.
The figure for `COc1cc([C@@H]2c3cc4c(cc3C(Br)[C@H]3COC(=O)[C@H]23)OCO4)cc(OC)c1OC` (stereo not given in full) is -34.7% (active); for `O=C(O)c1ccc(Cl)cc1Nc1ccc(F)cc1` it is 72.8%; for `CCOC(=O)C(=Cc1ccc(Br)cc1)C(=O)OCC` it is -80.4% (active).
The value for `COc1cc(-c2cc(-c3cc4c([nH]c5ccccc54)c(-c4cc(OC)c(OC)c(OC)c4)n3)cc(-c3ccccc3)n2)cc(OC)c1OC` was 57%; that for `COc1ccc(Nc2ncnc3c2c(SC)nn3-c2ccccc2)cc1` was 89.2%; that for `COc1ccc(-c2nc3sc(C4CC4)nn3c2/C=C2/C(=O)Nc3ccc(OC)cc32)cc1` was 66.3%.
The value for `CC(C)(C)c1ccc(N2CSC(=S)N(c3ccc(C(C)(C)C)cc3)C2)cc1` was 91.8%; that for `O=C(Nc1ccncc1)C(=O)c1cn(S(=O)(=O)c2cccc(Cl)c2)c2ccccc12` was 24%; that for `COc1ccc(/C=C/C(=O)Nc2ccc(-c3nc4ccc(F)cc4s3)cc2)cc1` was 88.5%.
As to `Cc1cc(C)c(CCc2cc(C)c(C)cc2C)cc1C`, the growth is 106%.
